{
  "source": "PubChem BioAssay AID1345085",
  "about": "(National Center for Advancing Translational Sciences (NCATS), 2018)",
  "note": "Records with an inconclusive call do not appear. The source made the active and inactive calls. The call rests on the fitted dose curve; in most records, active means well fitted cell-killing curve with a large enough effect; inconclusive means small, poorly fitted or top-dose-only effect, or effect the other way; inactive means no such curve, though single readings can be large or run the other way. Potency means the concentration at half of the fitted maximal effect.",
  "data": [
    {"test_system": "CASKI", "assay": "Confirmatory qHTS for gynecologic anti-cancer compounds from libraries of approved drugs and bioactive compounds; further: nearly all actives have a fitted effect of over 55% in size", "conditions": "gynecologic cancer cell panel viability, ATPlite luminescence, 48 h; series mostly up to 57.6 µM", "in_short": "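ATPlite luminescence read-out of cell viability; IC50 from 11-point 1:3 titrations, 57.5 uM to 0.977 nM, 48 h compound exposure at 37 C, 5% CO2. Cells seeded at 1,000/well 16 h before dosing.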", "values": [
      {"smiles": "CNC(=O)c1ccccc1Nc1nc(Nc2ccc(N3CCOCC3)cc2OC)ncc1Cl", "Potency": "6.11 µM (active)"},
      {"smiles": "COc1ccc2c(c1)c(CC(=O)O)c(C)n2C(=O)c1ccc(Cl)cc1", "Potency": "inactive"},
      {"smiles": "CN(c1nccc(=O)[nH]1)C1CCN(c2nc3ccccc3n2Cc2ccc(F)cc2)CC1", "Potency": "inactive"},
      {"smiles": "COc1cc(-c2nn(C3CCC(N4CCN(C(C)=O)CC4)CC3)c3ncnc(N)c23)ccc1NC(=O)c1cc2ccccc2n1C", "note": "(stereo not drawn)", "Potency": "inactive"},
      {"smiles": "OC[C@H]1O[C@@H](n2cnc3c(=S)nc[nH]c32)[C@H](O)[C@@H]1O", "Potency": "4.85 µM (active)"},
      {"smiles": "COc1cc(Nc2ncc3c(n2)-c2ccc(Cl)cc2C(c2c(F)cccc2OC)=NC3)ccc1C(=O)O", "Potency": "19.3 µM (active)"},
      {"smiles": "Cc1c(NC(=O)OCC2COCCN2)cn2ncnc(Nc3ccc4c(cnn4Cc4cccc(F)c4)c3)c12", "note": "(stereo not drawn)", "Potency": "19.3 µM (active)"},
      {"smiles": "C=CC(=O)Nc1cc2c(Nc3ccc(F)c(Cl)c3)ncnc2cc1OCCCN1CCOCC1", "Potency": "27.3 µM (active)"},
      {"smiles": "Cc1ccc(C(=O)N(CCCN)C(c2nc3cc(Cl)ccc3c(=O)n2Cc2ccccc2)C(C)C)cc1", "note": "(stereo not drawn)", "Potency": "27.3 µM (active)"},
      {"smiles": "CNC1CCC(N(Cc2cccc(-c3ccncc3)c2)C(=O)c2sc3ccccc3c2Cl)CC1", "note": "(stereo not drawn)", "Potency": "34.3 µM (active)"},
      {"smiles": "CCOc1cc2ncc(C#N)c(Nc3ccc(F)c(Cl)c3)c2cc1NC(=O)/C=C/CN(C)C", "Potency": "8.63 µM (active)"},
      {"smiles": "Cc1ccc(C(=O)Nc2cccc(C(F)(F)F)c2)cc1-c1ccc2nc(NCCN3CCOCC3)ncc2c1", "Potency": "12.2 µM (active)"},
      {"smiles": "CC(C)C[C@H](NC(=O)[C@H](Cc1ccccc1)NC(=O)c1cnccn1)B(O)O", "Potency": "0.0343 µM (active)"},
      {"smiles": "CC[C@@]1(O)C(=O)OCc2c1cc1n(c2=O)Cc2cc3c(CN(C)C)c(O)ccc3nc2-1", "Potency": "1.09 µM (active)"},
      {"smiles": "Cc1cc(Nc2cc(N3CCN(C)CC3)nc(Sc3ccc(NC(=O)C4CC4)cc3)n2)n[nH]1", "Potency": "inactive"},
      {"smiles": "COC(C(=O)N1Cc2[nH]nc(NC(=O)c3ccc(N4CCN(C)CC4)cc3)c2C1)c1ccccc1", "note": "(stereo not drawn)", "Potency": "7.69 µM (active)"},
      {"smiles": "O=c1cc(CN2CCOCC2)occ1OCCCCCSc1ccnc2cc(C(F)(F)F)ccc12", "Potency": "24.3 µM (active)"},
      {"smiles": "CCC1=CC2CN(C1)Cc1c([nH]c3ccccc13)[C@@](C(=O)OC)(c1cc3c(cc1OC)N(C)[C@H]1[C@@](O)(C(=O)OC)[C@H](OC(C)=O)[C@]4(CC)C=CCN5CC[C@]31[C@@H]54)C2", "note": "(stereo partly drawn)", "Potency": "inactive"},
      {"smiles": "COc1cc2c(c(OC)c1OC)-c1ccc(OC)c(=O)cc1[C@@H](NC(C)=O)CC2", "Potency": "inactive"},
      {"smiles": "CCN1CCN(Cc2ccc(-c3cc4c(NC(C)c5ccccc5)ncnc4[nH]3)cc2)CC1", "note": "(stereo not drawn)", "Potency": "19.3 µM (active)"},
      {"smiles": "Cc1cncc2cccc(S(=O)(=O)N3CCCN(C(=O)CN)C[C@@H]3C)c12", "Potency": "inactive"},
      {"smiles": "CN(C)CC/C=C1\\c2ccccc2COc2ccccc21", "Potency": "inactive"},
      {"smiles": "C[C@]12CCC(=O)C=C1CC[C@@H]1[C@@H]2[C@@H](O)C[C@@]2(C)[C@H]1CC[C@]2(O)C(=O)CO", "Potency": "inactive"},
      {"smiles": "CC[C@@]1(O)C(=O)OCc2c1cc1n(c2=O)Cc2c-1nc1ccccc1c2/C=N/OC(C)(C)C", "Potency": "0.153 µM (active)"},
      {"smiles": "CC(C)C[C@H](NC(=O)[C@@H](NC(=O)c1cccc(-c2ccccc2)n1)[C@@H](C)O)B(O)O", "Potency": "0.0611 µM (active)"},
      {"smiles": "Nc1nccc(Oc2ccc(NC(=O)c3c[nH]cc(-c4ccc(F)cc4)c3=O)cc2F)c1Cl", "Potency": "12.2 µM (active)"},
      {"smiles": "CCN(CC)CCOc1ccc(/C(=C(\\Cl)c2ccccc2)c2ccccc2)cc1", "Potency": "112 µM (active)"},
      {"smiles": "CN1CCN(c2cccc(Nc3nc4c(-c5ccc(S(C)(=O)=O)cc5)cccn4n3)c2)CC1", "Potency": "inactive"},
      {"smiles": "CCc1c2c(nc3ccc(OC(=O)N4CCC(N5CCCCC5)CC4)cc13)-c1cc3c(c(=O)n1C2)COC(=O)[C@]3(O)CC", "Potency": "19.3 µM (active)"},
      {"smiles": "CC(Oc1cc(-n2cnc3ccc(CN4CCN(C)CC4)cc32)sc1C(N)=O)c1ccccc1C(F)(F)F", "note": "(stereo not drawn)", "Potency": "13.7 µM (active)"},
      {"smiles": "Cc1cnc(Nc2ccc(OCCN3CCCC3)cc2)nc1Nc1cccc(S(=O)(=O)NC(C)(C)C)c1", "Potency": "19.3 µM (active)"},
      {"smiles": "C#C[C@]1(O)CC[C@H]2[C@@H]3CCC4=CC(=O)CC[C@@H]4[C@H]3CC[C@@]21CC", "Potency": "inactive"},
      {"smiles": "COc1c(C)c2c(c(O)c1C/C=C(\\C)CCC(=O)O)C(=O)OC2", "Potency": "inactive"}
    ]}
  ]
}
